Data on 18 compounds can be found in PubChem BioAssay (Tox21).

For test [1], the target named is Acetylcholinesterase (Homo sapiens) (UniProt P22303). As to the kind of experiment: Acetylcholinesterase (AChE) small molecule antagonists: colormetric cell-based qHTS assay (AID 1347395; calls by dose curve; also: nearly all actives have a fitted effect of over 30% in size; also: potency is read from the fitted curve at half-maximal effect). Put shortly:
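Homogeneous whole-cell format. SH-SY5Y cells seeded overnight, dosed with compound (30 min, 37 C, 5% CO2), then given DTNB/acetylthiocholine cocktail for 90 min at 37 C; colorimetric signal.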
A general note: qHTS replaces the single test concentration by a dilution series.

Test [2] has the same target. Description: Acetylcholinesterase (AChE) small molecule antagonists: enzyme-based qHTS assay (AID 1347397; calls by dose curve; also: nearly all actives have a fitted effect of over 55% in size). To be noted: Potency: AChE enzyme activity inhibition. Put shortly:
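Colorimetric DTNB read-out of thiocholine released from acetylthiocholine by recombinant human AChE (50 mU/mL as dispensed). Compounds were preincubated 30 min at RT before substrate/DTNB addition, with a 10 min RT reaction.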

Test [3] shares this target. Description: Acetylcholinesterase (AChE) small molecule antagonists: fluorescence cell-based qHTS assay (AID 1347398; calls by dose curve; also: nearly all actives have a fitted effect of over 50% in size; also: potency is read from the fitted curve at half-maximal effect). The settings on record: Potency: AChE activity. The essentials: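 SH-SY5Y, 2,000 cells/well, attached overnight; cmpd 30 min 37 C; acetylthiocholine/Thiolite Green cocktail 40 min RT; fluorescence Ex/Em 490/520 nm.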
The target is the same in test [4]. Description: Acetylcholinesterase (AChE) small molecule antagonists: enzyme-based qHTS assay with human liver microsomes (AID 1347399; calls by dose curve; also: nearly all actives have a fitted effect of over 60% in size). To be noted: Potency: qHTS inhibition. The essentials: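 Recombinant human AChE (50 mU/mL in the enzyme mix) and human liver microsomes (0.25 mg/mL final) were preincubated with compound and NADPH (0.25 mg/mL final) for 30 min at 37 C. Acetylthiocholine/DTNB was then added; thiocholine was read colorimetrically after 10 min at room temperature.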

Test [5] deals with Cytochrome P450 2D6 (Homo sapiens) (UniProt P10635). As to the kind of experiment: Cytochrome P450 Family 2 Subfamily D Member 6 (CYP2D6) small molecule antagonists: luciferase reporter qHTS assay (AID 1671196). Also: nearly all actives have a fitted effect of over 50% in size. Also: potency is read from the fitted curve at half-maximal effect. Put shortly: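 CYP2D6 activity was followed as luminescence from its luciferin product after a 1 h NADPH-driven reaction at room temperature. Enzyme-substrate mix and compound were pre-incubated for 10 min, and the signal was read 20 min after adding detection reagent.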
(In a reporter assay the amount or activity of a reporter protein is the signal.)

In test [6] the target is Cytochrome P450 2C19 (Homo sapiens) (UniProt P33261). Description: Cytochrome P450 Family 2 Subfamily C Member 19 (CYP2C19) small molecule antagonists: luciferase reporter qHTS assay (AID 1671197). Also: nearly all actives have a fitted effect of over 65% in size. Also: potency is read from the fitted curve at half-maximal effect. Put shortly: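 Compounds were tested on CYP2C19 activity via proluciferin conversion to luciferin. The 37C, 1 h reaction followed NADPH addition; detection reagent stopped it.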

The target of test [7] is Cytochrome P450 2C9 (Homo sapiens) (UniProt P11712). Description: Cytochrome P450 Family 2 Subfamily C Member 9 (CYP2C9) small molecule antagonists: luciferase reporter qHTS assay (AID 1671198). Also: nearly all actives have a fitted effect of over 50% in size. Also: potency is read from the fitted curve at half-maximal effect. Put shortly: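 P450-Glo proluciferin substrate with CYP2C9 enzyme; 10 min RT preincubation, then NADPH regeneration 1 h at 37C; luciferin detection reagent 20 min RT, luminescence in relative luminescence units.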

The target in test [8] is Cytochrome P450 1A2 (Homo sapiens) (UniProt P05177). As to the kind of experiment: Cytochrome P450 Family 1 Subfamily A Member 2 (CYP1A2) small molecule antagonists: luciferase reporter qHTS assay (AID 1671199). Also: nearly all actives have a fitted effect of over 50% in size. Also: potency is read from the fitted curve at half-maximal effect. Put shortly:
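Luminescence from luciferin formed by CYP1A2 from a proluciferin substrate, read 20 min after detection reagent. Compound was pre-incubated 10 min with enzyme-substrate, and reaction started with NADPH regeneration solution for 1 h at room temperature; furafylline control.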

The target in test [9] is Voltage-gated inwardly rectifying potassium channel KCNH2 (Homo sapiens) (UniProt Q12809). Description: Human Ether-a-go-go-Related Gene (hERG) channel small molecule antagonists: fluorescence cell-based qHTS assay (AID 1671200). The essentials:
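Thallium served as the potassium surrogate; its influx into dye-loaded U2OS cells carrying the channel was measured by fluorescence over 2 min.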
On the technique in general: hERG is a cardiac potassium channel; its block is linked to QT prolongation.

Test [10] concerns the target Cytochrome P450 3A4 (Homo sapiens) (UniProt P08684). Description: Cytochrome P450 Family 3 Subfamily A Member 4 (CYP3A4) small molecule antagonists: luciferase reporter qHTS assay (AID 1671201). Also: nearly all actives have a fitted effect of over 50% in size. Also: potency is read from the fitted curve at half-maximal effect. The essentials:
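Relative luminescence units after 20 min with luciferin detection reagent served as read-out. Beforehand, CYP3A4 turned over a proluciferin substrate for 1 h at room temperature with NADPH regeneration, following 10 min compound preincubation.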

Molecules are shown by their SMILES. Values joined by “and” are separate entries in the source; they are usually repeats but may differ in a detail not shown here. Identical values can stand only once. Inconclusive results are not listed. The source holds several records for some structures; these can differ, active in one and inactive in another. Active and inactive are the calls of the source. Unless noted, calls follow the shape of the dose curve; as a rule, active = well fitted curve in the direction sought with a large enough effect in the repeat runs; inconclusive = weak or mixed curves; inactive = no such curve, though single readings can be large; an effect the other way counts as inactive or inconclusive.

Voltage-gated inwardly rectifying potassium channel KCNH2 (Homo sapiens), sequence (Q12809 whole entry, looked up): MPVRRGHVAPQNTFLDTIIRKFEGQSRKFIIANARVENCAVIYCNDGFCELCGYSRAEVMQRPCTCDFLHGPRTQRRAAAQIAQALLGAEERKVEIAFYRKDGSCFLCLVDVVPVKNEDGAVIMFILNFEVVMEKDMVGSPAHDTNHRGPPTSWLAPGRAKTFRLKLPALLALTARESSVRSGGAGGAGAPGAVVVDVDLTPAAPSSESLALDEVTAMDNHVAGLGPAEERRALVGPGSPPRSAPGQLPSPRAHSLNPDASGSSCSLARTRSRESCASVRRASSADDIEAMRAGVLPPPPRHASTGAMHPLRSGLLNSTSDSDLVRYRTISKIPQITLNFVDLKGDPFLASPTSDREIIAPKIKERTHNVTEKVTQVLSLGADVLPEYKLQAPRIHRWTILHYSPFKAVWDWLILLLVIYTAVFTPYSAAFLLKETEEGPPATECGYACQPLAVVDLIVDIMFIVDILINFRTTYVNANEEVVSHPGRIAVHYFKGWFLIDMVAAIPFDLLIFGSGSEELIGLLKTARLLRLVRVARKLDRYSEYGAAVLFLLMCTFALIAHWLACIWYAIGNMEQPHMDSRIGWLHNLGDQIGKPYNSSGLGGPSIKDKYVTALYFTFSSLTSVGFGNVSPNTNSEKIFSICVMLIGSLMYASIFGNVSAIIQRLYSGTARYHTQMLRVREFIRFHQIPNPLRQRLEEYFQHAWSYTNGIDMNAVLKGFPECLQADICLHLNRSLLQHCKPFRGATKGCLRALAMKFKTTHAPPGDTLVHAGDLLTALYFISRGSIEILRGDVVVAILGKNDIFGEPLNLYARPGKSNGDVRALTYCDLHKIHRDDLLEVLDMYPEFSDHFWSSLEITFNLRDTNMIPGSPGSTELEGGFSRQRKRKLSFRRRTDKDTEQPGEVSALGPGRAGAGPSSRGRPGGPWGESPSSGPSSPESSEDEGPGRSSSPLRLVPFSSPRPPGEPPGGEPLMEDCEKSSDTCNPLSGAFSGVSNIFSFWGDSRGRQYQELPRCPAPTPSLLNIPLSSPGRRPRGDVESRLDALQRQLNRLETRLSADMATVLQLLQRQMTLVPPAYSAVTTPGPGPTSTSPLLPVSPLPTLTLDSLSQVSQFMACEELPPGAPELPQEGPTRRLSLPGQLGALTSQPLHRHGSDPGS
Acetylcholinesterase (Homo sapiens), sequence (P22303 whole entry, looked up): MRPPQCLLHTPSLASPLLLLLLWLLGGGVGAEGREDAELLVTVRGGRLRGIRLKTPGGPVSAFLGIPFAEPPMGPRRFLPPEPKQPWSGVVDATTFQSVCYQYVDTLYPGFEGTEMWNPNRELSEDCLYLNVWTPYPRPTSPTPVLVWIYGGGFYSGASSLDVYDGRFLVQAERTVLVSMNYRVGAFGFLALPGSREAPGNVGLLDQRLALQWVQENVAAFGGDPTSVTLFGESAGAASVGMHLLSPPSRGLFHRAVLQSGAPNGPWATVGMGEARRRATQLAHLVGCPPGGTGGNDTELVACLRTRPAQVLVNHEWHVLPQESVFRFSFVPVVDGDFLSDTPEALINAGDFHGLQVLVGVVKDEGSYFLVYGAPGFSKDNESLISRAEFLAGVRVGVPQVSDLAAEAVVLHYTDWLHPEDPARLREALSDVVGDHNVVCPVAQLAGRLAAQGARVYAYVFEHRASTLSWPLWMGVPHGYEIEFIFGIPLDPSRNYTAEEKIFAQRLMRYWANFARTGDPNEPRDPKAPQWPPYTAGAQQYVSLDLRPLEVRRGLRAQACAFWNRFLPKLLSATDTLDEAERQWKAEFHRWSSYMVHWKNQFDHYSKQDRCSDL
Cytochrome P450 2D6 (Homo sapiens), sequence (P10635 whole entry, looked up): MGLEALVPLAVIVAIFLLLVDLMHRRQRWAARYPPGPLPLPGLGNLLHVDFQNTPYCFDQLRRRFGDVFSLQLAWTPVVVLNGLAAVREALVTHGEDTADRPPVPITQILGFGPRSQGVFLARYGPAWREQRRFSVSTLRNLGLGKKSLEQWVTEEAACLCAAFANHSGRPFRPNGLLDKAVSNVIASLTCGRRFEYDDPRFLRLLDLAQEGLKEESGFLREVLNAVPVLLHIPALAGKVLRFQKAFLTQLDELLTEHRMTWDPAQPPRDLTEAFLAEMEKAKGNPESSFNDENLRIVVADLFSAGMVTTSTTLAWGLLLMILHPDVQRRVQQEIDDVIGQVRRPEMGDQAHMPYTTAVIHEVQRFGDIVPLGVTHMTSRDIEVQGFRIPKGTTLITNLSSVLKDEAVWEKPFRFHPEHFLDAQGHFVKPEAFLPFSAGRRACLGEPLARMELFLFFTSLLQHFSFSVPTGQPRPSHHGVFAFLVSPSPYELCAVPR
Cytochrome P450 2C9 (Homo sapiens), sequence (P11712 whole entry, looked up): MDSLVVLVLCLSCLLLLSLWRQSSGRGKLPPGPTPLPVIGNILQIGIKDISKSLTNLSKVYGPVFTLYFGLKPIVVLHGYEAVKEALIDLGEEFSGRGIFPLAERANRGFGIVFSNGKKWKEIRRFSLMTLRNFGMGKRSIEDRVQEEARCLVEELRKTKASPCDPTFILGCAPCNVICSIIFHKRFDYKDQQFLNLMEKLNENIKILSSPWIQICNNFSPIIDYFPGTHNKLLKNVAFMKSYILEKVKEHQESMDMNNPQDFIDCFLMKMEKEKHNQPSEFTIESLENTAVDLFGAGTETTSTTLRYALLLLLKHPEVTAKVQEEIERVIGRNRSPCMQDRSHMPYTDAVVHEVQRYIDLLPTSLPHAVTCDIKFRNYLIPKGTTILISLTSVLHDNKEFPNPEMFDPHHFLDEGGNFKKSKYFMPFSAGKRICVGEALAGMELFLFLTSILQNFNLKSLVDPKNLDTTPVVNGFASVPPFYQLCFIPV
Cytochrome P450 3A4 (Homo sapiens), sequence (P08684 whole entry, looked up): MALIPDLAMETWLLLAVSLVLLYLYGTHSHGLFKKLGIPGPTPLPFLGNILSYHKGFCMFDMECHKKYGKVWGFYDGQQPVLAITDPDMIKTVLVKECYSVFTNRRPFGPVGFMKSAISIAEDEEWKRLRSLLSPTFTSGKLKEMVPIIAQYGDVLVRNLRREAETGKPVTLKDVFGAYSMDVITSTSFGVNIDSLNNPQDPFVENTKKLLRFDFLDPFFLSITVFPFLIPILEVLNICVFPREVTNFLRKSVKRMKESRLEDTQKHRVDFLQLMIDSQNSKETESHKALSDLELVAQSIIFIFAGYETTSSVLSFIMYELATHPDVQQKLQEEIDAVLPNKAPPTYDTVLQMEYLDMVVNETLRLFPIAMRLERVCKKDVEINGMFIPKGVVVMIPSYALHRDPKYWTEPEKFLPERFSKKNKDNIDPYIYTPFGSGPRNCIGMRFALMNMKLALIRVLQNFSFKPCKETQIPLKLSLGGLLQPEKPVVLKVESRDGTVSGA
Cytochrome P450 1A2 (Homo sapiens), sequence (P05177 whole entry, looked up): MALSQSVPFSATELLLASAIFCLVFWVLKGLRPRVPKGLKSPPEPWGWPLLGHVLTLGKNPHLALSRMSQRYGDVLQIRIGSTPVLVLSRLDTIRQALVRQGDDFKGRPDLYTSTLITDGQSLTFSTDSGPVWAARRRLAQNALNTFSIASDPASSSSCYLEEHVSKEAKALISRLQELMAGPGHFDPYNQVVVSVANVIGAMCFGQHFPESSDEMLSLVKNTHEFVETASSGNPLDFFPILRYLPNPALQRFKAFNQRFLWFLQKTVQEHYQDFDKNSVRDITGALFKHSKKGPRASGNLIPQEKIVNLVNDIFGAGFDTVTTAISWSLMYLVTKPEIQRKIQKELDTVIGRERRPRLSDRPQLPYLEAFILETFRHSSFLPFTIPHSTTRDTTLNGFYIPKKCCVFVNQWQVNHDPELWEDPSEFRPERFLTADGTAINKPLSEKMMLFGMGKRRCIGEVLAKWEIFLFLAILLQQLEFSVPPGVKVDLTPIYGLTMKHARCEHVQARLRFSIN
Cytochrome P450 2C19 (Homo sapiens), sequence (P33261 whole entry, looked up): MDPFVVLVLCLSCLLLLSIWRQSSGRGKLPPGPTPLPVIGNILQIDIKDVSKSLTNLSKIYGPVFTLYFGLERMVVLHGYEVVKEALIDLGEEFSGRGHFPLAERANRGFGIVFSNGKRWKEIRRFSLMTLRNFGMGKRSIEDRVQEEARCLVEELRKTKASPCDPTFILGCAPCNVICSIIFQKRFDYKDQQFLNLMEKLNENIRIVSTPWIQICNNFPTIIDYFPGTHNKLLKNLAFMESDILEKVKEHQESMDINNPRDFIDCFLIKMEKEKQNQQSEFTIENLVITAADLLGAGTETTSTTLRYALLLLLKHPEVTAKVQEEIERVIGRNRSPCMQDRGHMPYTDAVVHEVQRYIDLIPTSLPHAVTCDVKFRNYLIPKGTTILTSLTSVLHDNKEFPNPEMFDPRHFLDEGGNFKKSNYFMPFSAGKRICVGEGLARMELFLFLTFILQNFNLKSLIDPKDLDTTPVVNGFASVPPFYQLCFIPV

For `OCC(O)CO`, the Potency result in test [1], in [2], in test [3], in [4], in [5] and in [6] was “inactive” each time. Moreover, the Potency result in test [7], in test [8], in test [9] and in test [10] was “inactive” throughout.
In the case of `Nc1cccnc1`, the Potency entry in test [1], in test [2], in test [3], in [4], in test [5] and in [7] was “inactive” in each case. Besides, the Potency entry in test [8], in [9] and in [10] was “inactive” throughout. The Potency in test [6] was 71 µM (active).
Take `Cc1ccc(N)c(N)c1`: the Potency result in test [1], in [2], in test [3], in [4] and in test [9] was “inactive” throughout. In addition, the Potency in test [5] was 3.57 µM (active) and 17.8 µM (active); in [6] it was 17.9 µM (active) and 31.7 µM (active); in test [7] it was 35.7 µM (active) and 20 µM (active); in [8], 5.66 µM (active) and 20 µM (active); in [10], 31.8 µM (active) and 31.7 µM (active).
Consider `CC(O)CCO` (centres undefined), for which the Potency result in [1], in test [2], in [3], in test [4], in [7] and in test [8] was “inactive” in each case. Moreover, the Potency result in [9] and in test [10] was “inactive” throughout. Moreover, the Potency in [5] is 32 µM (active) and inactive; in test [6] it was “inactive and 71 µM (active)”.
Turning to `c1ccc(NNc2ccccc2)cc1`, the Potency entry in test [1], in test [2], in test [3], in [4], in test [5] and in [6] was “inactive” throughout. For the same compound, the Potency result in test [9] and in [10] was “inactive” throughout. For the same compound, the Potency in [7] was 71.7 µM (active) and inactive.
For `CC(C)=CC1C(C(=O)OCc2coc(Cc3ccccc3)c2)C1(C)C` (centres undefined), the Potency result in [1], in [2], in test [3], in test [4], in [5] and in test [9] was “inactive” in each case. For the same compound, the Potency in test [6] is 8.95 µM (active) and 6.32 µM (active); in test [7], 7.98 µM (active) and 3.55 µM (active).
In the case of `Nn1cnnc1`, the Potency entry in test [1], in test [2], in [3], in test [4], in [5] and in [9] was “inactive” in each case. Moreover, in test [10], the Potency result is “inactive”. Also, the Potency in test [6] is 19.3 µM (active) and 71 µM (active); in [7], 34.4 µM (active).
As for `C=C(C)C(=O)OCC1CO1` (centres undefined), the Potency result in test [1], in test [2], in test [3], in [4], in test [5] and in test [6] was “inactive” each time. In addition, the Potency entry in [7], in [9] and in test [10] was “inactive” throughout.
In the case of `CC(C)Oc1cc(-n2nc(C(C)(C)C)oc2=O)c(Cl)cc1Cl`, the Potency result in test [1], in test [2], in test [3], in [4], in test [5] and in [10] was “inactive” in each case. Further, the Potency was 7 µM (active) and 3.99 µM (active) in test [6]; 27.9 µM (active) and 25.2 µM (active) in test [7]; 1.4 µM (active) and 2.83 µM (active) in test [8].
On to `Oc1cc(Cl)ccc1Cl`, for which the Potency entry in [1], in test [2], in test [3], in test [4], in test [5] and in test [6] was “inactive” each time. The Potency entry in test [7], in [9] and in [10] was “inactive” in each case.
For the compound `Oc1cc(Cl)c(Cl)cc1Cl`, the Potency result in test [1], in test [2], in [3], in test [4], in [5] and in test [6] was “inactive” throughout. The Potency result in [7], in test [9] and in test [10] was “inactive” each time.
On to `CCN(CC)N=O`, for which the Potency entry in test [1], in test [2], in test [3], in [4], in test [5] and in [7] was “inactive” each time. Also, the Potency result in test [9] and in test [10] was “inactive” in each case. Besides, the Potency in test [6] is 22.6 µM (active).
On to `COP(=S)(OC)Oc1ccc([N+](=O)[O-])cc1`, for which the Potency was 25.2 µM (active) in [1]; “inactive and 35.6 µM (active)” in test [3]; “inactive and 35.6 µM (active)” in test [5]; 8.95 µM (active) and 2.52 µM (active) in [6]; 35.6 µM (active) and 12.6 µM (active) in test [7]; 17.8 µM (active) in test [10]. Besides, the Potency entry in [2], in [4] and in [9] was “inactive” each time.
In the case of `CC1(C)C(C=C(Cl)Cl)C1C(=O)OC(C#N)c1cccc(Oc2ccccc2)c1` (centres undefined), the Potency result in test [1], in [2], in [3], in [4], in test [5] and in [9] was “inactive” in each case. Also, in test [10], the Potency entry was “inactive”. The Potency was 17.8 µM (active) and 24.5 µM (active) in test [6]; 5.64 µM (active) and 12.3 µM (active) in test [7].
On to `O=C1C=CC(=O)C=C1`, for which the Potency entry in [1], in test [2], in test [3], in test [4], in test [5] and in test [6] was “inactive” in each case. Moreover, the Potency result in [7], in [9] and in test [10] was “inactive” in each case.
With `Cc1cc(C)cc(C)c1`, the Potency entry in test [1], in test [2], in [3], in test [4], in [5] and in test [6] was “inactive” in each case. Further, the Potency result in test [7], in test [9] and in [10] was “inactive” throughout.
For the compound `CCCCCCCCOC(=O)c1ccccc1C(=O)OCCCCCCCC`, the Potency result in test [1], in [2], in test [3], in [4], in [5] and in [9] was “inactive” throughout. The Potency is 50.1 µM (active) and inactive in test [6]; 14.2 µM (active) in test [7].
Take `CCN(N=O)C(N)=O`: the Potency result in test [1], in test [2], in [3], in test [4], in test [5] and in test [7] was “inactive” in each case. In addition, the Potency entry in [9] and in test [10] was “inactive” each time. In test [6], the Potency is 69.7 µM (active) and inactive.
